The supplement of paper PMC12669032
A number with no mark means an inactive call.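 How the source made its calls: active = AUC reduced over 20% with Padj below 0.05 in at least 2 of 3 replicates; inactive = otherwise.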

Experiments:
Assay in all cases: growth AUC relative to DMSO control (median of replicates) (fraction); higher = more growth (less inhibition), active = hit call of the paper
Conditions in all cases: 20 µM; 24 h
Akkermansia muciniphila = test system: Akkermansia muciniphila
In short: (§1)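 Gut bacterial monocultures in mGAM were treated with 20 µM compound (1% DMSO) and grown anaerobically at 37 °C in round-bottom 96-well plates from OD600 0.05. OD600 was read hourly for 24 h, with the minimum OD set to 0. Area under the growth curve was normalised to the plate median of solvent-only wells, or to row and column medians on the industrial chemical plate. Each value is the median of three biological replicates, each grown on a separate day.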

Bacteroides caccae = test system: Bacteroides caccae
In short: as §1

Bacteroides clarus = test system: Bacteroides clarus
In short: as §1

Bacteroides dorei = test system: Bacteroides dorei
In short: as §1

Bacteroides stercoris = test system: Bacteroides stercoris
In short: as §1

[1] = test system: Bacteroides thetaiotaomicron
In short: as §1

Bacteroides uniformis = test system: Bacteroides uniformis
In short: as §1

[2] = test system: Bifidobacterium longum subsp. longum
In short: as §1

Clostridium difficile = test system: Clostridium difficile
In short: as §1

Collinsella aerofaciens = test system: Collinsella aerofaciens
In short: as §1

SMILES	growth AUC (Akkermansia muciniphila)	growth AUC (Bacteroides caccae)	growth AUC (Bacteroides clarus)	growth AUC (Bacteroides dorei)	growth AUC (Bacteroides stercoris)	growth AUC [1]	growth AUC (Bacteroides uniformis)	growth AUC [2]	growth AUC (Clostridium difficile)	growth AUC (Collinsella aerofaciens)
CCSCCSP(=S)(OC)OC	1.09	1.02	0.996	0.996	1.07	0.992	1.01	1.03	1.03	1.09
CC(C)OP(=O)(OC(C)C)SCc1ccccc1	1.12	0.976	0.99	0.981	0.997	0.964	0.968	0.902	0.968	1
CN(C)NC(=O)CCC(=O)O	0.948	1	1.01	1.04	1.01	0.998	0.992	1.01	0.991	1
[Cl][Sn]([c]1ccccc1)([c]1ccccc1)[c]1ccccc1	0.915	0.0272 (active)	0.272 (active)	0.0162 (active)	0.0164 (active)	0.00729 (active)	0.0126 (active)	0.303 (active)	0.849	0.152 (active)
Cc1ccc(NC(=O)N(C)C)cc1Cl	0.946	1.04	0.989	1.01	0.954	1	0.976	0.827	1.01	0.989
CNC(=O)Oc1cccc(N=CN(C)C)c1.Cl	1.18	1.03	1.03	1.02	1.12	1.02	0.993	1.06	1.02	1.04
CC1(C)CON(Cc2ccccc2Cl)C1=O	1.11	0.927	1.01	0.917	0.996	0.98	0.949	0.938	0.977	0.947
Nc1ccc(Cc2ccc(N)c(Cl)c2)cc1Cl	0.988	0.994	0.981	1.01	0.931	0.971	0.968	1.02	1	1
CC(C)N(C)S(=O)(=O)NC(=O)c1cc(-n2c(=O)cc(C(F)(F)F)n(C)c2=O)c(F)cc1Cl	0.916	1.02	0.989	1	1.09	0.951	0.94	1	0.976	1.04
CCCC1COC(Cn2cncn2)(c2ccc(Cl)cc2Cl)O1 (stereo not given)	1.02	0.952	0.912	0.945	0.854	0.902	0.871	0.97	0.956	0.981
OC(Cn1cncn1)(c1ccc(F)cc1)c1ccccc1F (stereo not given)	0.876	0.976	0.971	0.988	1	0.98	0.999	1.21	1	0.985
CCOc1ccc(C(C)(C)COCc2cccc(Oc3ccccc3)c2)cc1	1.08	0.967	1.03	0.967	0.792	0.958	1.05	1.48	1.04	0.967
COC(=O)C(C)Oc1ccc(Oc2ccc(Cl)cc2Cl)cc1 (stereo not given)	0.924	0.963	0.951	1.04	0.795	0.986	0.963	0.919	1.01	0.958
COP(=S)(OC)Oc1ccc([N+](=O)[O-])c(Cl)c1	1.04	0.99	0.973	0.972	0.973	0.993	0.943	1.01	0.961	0.958
CCOP(=O)(SC(C)CC)N1CCSC1=O (stereo not given)	0.9	1.02	0.977	1	1.07	0.992	0.996	1.02	1.02	1.05
CCOC(=O)C(O)(c1ccc(Cl)cc1)c1ccc(Cl)cc1	0.996	0.872	0.78 (active)	0.951	0.376 (active)	0.874	0.991	0.997	1.04	0.978
CCOP(=S)(OCC)SCn1c(=O)oc2cc(Cl)ccc21	0.99	0.921	0.94	0.936	0.831	0.945	0.927	0.943	0.978	0.991
CC(Oc1ccc(Oc2ccc(C(F)(F)F)cn2)cc1)C(=O)O (stereo not given)	1.17	0.992	1.02	0.943	1.04	1.01	0.899	1.05	0.917	0.941
CCOP(=O)(OCC)O/C(=C/Br)c1ccc(Cl)cc1Cl	1.06	0.94	0.952	0.948	0.879	0.89	0.821	0.991	0.978	1.06
ClC1=C(Cl)C2(Cl)[C@H]3[C@H]4O[C@H]4[C@H](Cl)[C@H]3C1(Cl)C2(Cl)Cl (single isomer, unassigned; isomer a)	1.05	0.99	0.989	1	0.778	1.02	0.991	1.07	0.998	0.949
CCC(C)(CC)c1cc(NC(=O)c2c(OC)cccc2OC)on1	1.05	1.01	0.949	1.03	1.04	0.959	0.965	1.04	1	0.959
CC(C)c1ccc(NC(=O)N(C)C)cc1	1.04	0.978	0.987	1.02	0.937	1.02	1.02	1.18	0.995	0.947
CCOP(=S)(OCC)SCSP(=S)(OCC)OCC	0.958	1	0.949	0.974	1.04	1.01	0.981	1.03	0.995	0.996
Clc1cc(Cl)nc(-c2ccccc2)n1	1.12	0.877	0.99	0.995	1	0.971	0.956	1.09	0.956	0.927
Cc1cc(Cl)ccc1OC(C)C(=O)O (stereo not given)	0.902	1.02	0.996	1	1.01	1.01	1	0.88	1.03	1.01
COP(=S)(OC)SCC(=O)N(c1ccc(Cl)cc1)C(C)C	0.942	0.983	0.965	0.965	1.03	0.929	0.912	1.02	1.01	0.993
Cc1nc(N(C)C)nc(OC(=O)N(C)C)c1C	1.02	0.997	0.989	1.05	1.05	1.02	0.977	0.826	1.05	1.04
Oc1c(Cl)c(Cl)cc(Cl)c1Cl	0.834	0.81	0.726 (active)	0.758	0.684	0.794	0.636 (active)	0.974	0.941	0.941
ClCC1C(CCl)C2(Cl)C(Cl)=C(Cl)C1(Cl)C2(Cl)Cl (stereo not given)	0.995	0.971	0.999	0.972	0.985	0.994	1.01	1.02	0.989	0.962
